Our source for the z-score values is PubChem BioAssay.

Calls of active or inactive are those of the source.
Note: test concentration not given here.

A short description of one test: basal 3T3-L1 adipocyte mitochondrial potential changes, profiling panel, cell-based, JC-1 fluorescence, 3T3-L1 adipocytes, 24 h, 100 nL compound (AID 1168). The following applies: JC-1 mitochondrial fluorescence, higher = more signal, called active from +8 up or from −8 down.
For `O=C(O)[C@H]1C[C@H]2C(=O)N[C@@H](Cc3ccccc3)C(=O)N2[C@H]1c1cccc(OCCO)c1`, the z-score is -0.169 (inactive).

Take `CCCCCCCCCCC(O)C1C=CC2C(=O)N(C)C(=O)C2N1Nc1cc(OC)c(OC)c(OC)c1` (stereo not drawn): the z-score was 0.485 (inactive).

In the case of `C=CCN1C(=O)[C@]2(O[C@H](CCO)[C@@H]([Si](C)(C)c3ccc(OC)cc3)[C@@H]2C)c2cc(N3C(=O)COc4ccccc43)ccc21`, the z-score is 0.707 (inactive).

As to `CCOC(=O)C1=CCC(c2ccccc2)N(S(=O)(=O)c2ccc([N+](=O)[O-])cc2)C1` (stereo not drawn), the z-score is -0.483 (inactive).

Take `CCOC(=O)C1=C[C@@H](c2ccccc2)N(S(=O)(=O)c2ccc(C)cc2)[C@H]1c1ccccc1`: the z-score was -2.52 (inactive).

`C=CCNC(=O)[C@@H]1[C@H]2C(=O)O[C@H](c3ccccc3)[C@H](c3ccccc3)N2[C@H](c2ccc(O)cc2)[C@@]12C(=O)Nc1ccc(C#CCC(C(=O)OC)C(=O)OC)cc12`: the z-score is -0.271 (inactive).

As for `C=C[C@@H](C)[C@@H](OC(=O)Nc1ccc(SC)cc1)c1ccc(OCCO)cc1`, the z-score was -0.75 (inactive).

In the case of `COc1cc(NN2C(C(O)c3cc(OC)c(OC)c(OC)c3)C=CC3C(=O)N(c4ccccc4)C(=O)C32)cc(OC)c1OC` (stereo not drawn), the z-score was -0.768 (inactive).

On to `COc1ccc([Si](C)(C)[C@@H]2[C@@H](CC(=O)N3Cc4ccccc4C[C@H]3CO)O[C@]3(C(=O)N(Cc4ccc(N5CCC5=O)cc4)c4ccccc43)[C@H]2C)cc1`, for which the z-score was 1.37 (inactive).

Regarding `CN(C)C(=O)[C@@]1(CCC(=O)OC(C)(C)C)N=C(c2ccc(OCCCO)cc2)O[C@H]1c1ccccc1CN=[N+]=[N-]`, the z-score is -0.682 (inactive).

With `CCOC(=O)C[C@H]1[C@H](OC(=O)c2ccccc2-c2ccccc2)[C@@H](NC(=O)c2ccccc2)c2cc(OCCCO)ccc2N1C(=O)c1ccccc1`, the z-score was -0.0812 (inactive).

For the compound `CN(C)CCCC[C@@H]1NC(=O)[C@@H]2C[C@H](C(=O)O)[C@H](c3cccc(OCCO)c3)N2C1=O`, the z-score is -0.864 (inactive).

The next test is described as follows: basal RPMI8226 mitochondrial membrane potential changes, profiling panel, cell-based, JC-1 fluorescence, 24 h, 100 nL compound (AID 1169). The following applies: RPMI8226 myeloma, JC-1 mitochondrial potential fluorescence, higher = more signal.
`COc1ccc([Si](C)(C)[C@@H]2[C@@H](CCn3cc([C@H](O)c4ccccc4)nn3)O[C@]3(C(=O)N(c4ccccc4)c4ccccc43)[C@H]2C)cc1` displayed a z-score of -0.973.

With `CCN(CC)c1ccc(N2CC=CC34O[C@@H]5C=CCCOC(=O)C5[C@H]3C(=O)N(CCO)[C@@H]4C2=O)cc1` (stereo partly drawn), the z-score amounted to 0.277.

`COc1ccc([Si](C)(C)[C@H]2[C@H](CCO)O[C@@]3(C(=O)N(Cc4ccc(N5C(=O)c6ccccc6Oc6ccccc65)cc4)c4ccccc43)[C@@H]2C)cc1` registered a z-score of -1.01.

Take `CC(C)CNC(=O)[C@@]1(C)c2ccccc2C(=O)N(Cc2cc(C(F)(F)F)cc(C(F)(F)F)c2)[C@H]1c1ccc(CO)cc1`: the z-score was 0.465.

Turning to `[N-]=[N+]=NC[C@H](Cc1ccccc1)NC(=O)c1ccccc1`, the z-score is -0.0299.

For `CN(C)C(=O)[C@]1(CCS(=O)(=O)c2ccccc2)N=C(c2ccc(OCCCO)cc2)O[C@@H]1c1ccccc1`, the z-score is -0.783.

In turn, `O=C(CS)NCCCCCNC(=O)[C@@H]1C[C@@H]2C(=O)N[C@@H](Cc3ccccc3)C(=O)N2[C@@H]1c1cccc(OCCO)c1` yielded a z-score of -0.203.

The compound `CN1C(=O)C2C=CC(C(O)c3ccc(F)cc3)N(NC(=O)OC(C)(C)C)C2C1=O` (stereo not drawn) showed a z-score of 0.247.

`[N-]=[N+]=NCc1ccccc1[C@@H]1OC(c2ccc(OCCCO)cc2)=N[C@]1(Cc1ccccc1)C(=O)NCCN1CCOCC1` came in with a z-score of -0.191.

In the case of `[N-]=[N+]=Nc1ccccc1[C@@H]1OC(c2ccc(OCCCO)cc2)=N[C@]1(Cc1ccccc1)C(=O)NCc1ccccc1`, the z-score is -1.14.

The compound `CO[C@H]1O[C@H](CO)[C@@H](OC(=O)Nc2ccc(C#N)cc2)[C@@H]2OC(=O)[C@H](Cc3cccc(Br)c3)C/C=C/C[C@@H](Cc3cccc(Br)c3)C(=O)O[C@@H]12` returned a z-score of -0.579.

In turn, `CC(C)C[C@@H]1NC(=O)[C@@]23C(=O)N[C@@H](Cc4ccccc4)C2[C@H](C)[C@@]2(C)O[C@H]2C3/C=C/C/C=C\CNC(=O)[C@@H](C)NC1=O` (stereo partly drawn) came in with a z-score of 0.207.

The compound `COCCOC(=O)N1C(=O)[C@@]2(c3cc(C#CCC(C(=O)OC)C(=O)OC)ccc31)[C@H](c1ccc(O)cc1)N1[C@H](c3ccccc3)[C@H](c3ccccc3)OC(=O)[C@H]1[C@@H]2C(=O)NC[C@H](O)c1ccccc1` returned a z-score of -1.08.

Compound `C=CCC(OC(C)=O)[C@@H]1[C@@H](N(Cc2ccc(-c3cccc(C(F)(F)F)c3)o2)C(=O)c2ccc(C)cc2)c2cc(OCCCO)ccc2N1C(=O)Cc1ccc(OC)cc1` (stereo partly drawn) registered a z-score of -0.245.

As for `CCCCC(=O)N(CCN1CCOCC1)[C@@H]1CC(C(=O)NCCO)=C[C@H](Oc2c(I)cc(CO)cc2OC)[C@H]1O`, the z-score is -0.277.

As to `O=C1NC(=O)C2C1C=CC(C(O)c1ccccn1)N2Nc1ccc(Cl)cc1Cl` (stereo not drawn), the z-score was -0.05.

`C=CCC(OC(C)=O)[C@@H]1[C@@H](N(Cc2ccc(-c3cccc(C(F)(F)F)c3)o2)C(=O)Cc2ccc(OC)cc2)c2cc(OCCCO)ccc2N1C(=O)Cc1ccc2ccccc2c1` (stereo partly drawn): the z-score amounted to 0.114.

Compound `C=C[C@@H](C)[C@H](O)c1ccc(OCCO)cc1` gave a z-score of 0.948.

On to `O=C1O[C@H](c2ccccc2)[C@H](c2ccccc2)N2[C@H]1[C@@H](C(=O)N1CCCCCCC1)[C@]1(C(=O)Nc3ccc(C#CC4(O)CCCCCC4)cc31)[C@H]2c1ccccc1OCCO`, for which the z-score is -0.74.

Consider `O=C1O[C@H](c2ccccc2)[C@H](c2ccccc2)N2[C@H]1[C@@H](C(=O)N1CCCCCCC1)[C@]1(C(=O)Nc3ccc(C#CC4(O)CCCCCC4)cc31)[C@H]2c1ccc(O)cc1`, for which the z-score was -0.613.

Compound `COCCOC(=O)N1C(=O)[C@@]2(c3ccccc31)[C@H](c1ccc(OCCO)cc1)N1[C@H](c3ccccc3)[C@H](c3ccccc3)OC(=O)[C@H]1[C@@H]2C(=O)N1CCCCCCC1` registered a z-score of -0.345.

As to `CC(=O)NCCCC[C@@H]1NC(=O)[C@@H]2C[C@H](C(=O)NCCCCCCN)[C@H](c3cccc(OCCO)c3)N2C1=O`, the z-score is 0.648.

On to `[N-]=[N+]=Nc1ccccc1C[C@]1(C(=O)O)N=C(c2ccc(OCCCO)cc2)O[C@H]1c1ccccc1N=[N+]=[N-]`, for which the z-score was -0.739.

In turn, `CCN(CC)c1ccc(N2CC=CC34O[C@@H]5/C=C\CCC(C)OC(=O)C5[C@H]3C(=O)N(C(C)CO)[C@@H]4C2=O)cc1` (stereo partly drawn) yielded a z-score of -0.616.

`O=C(O)[C@H]1C[C@H]2C(=O)N[C@@H](Cc3ccccc3)C(=O)N2[C@H]1c1cccc(OCCO)c1` showed a z-score of -0.299.

As to `CCCCCCCCCCC(O)C1C=CC2C(=O)N(C)C(=O)C2N1Nc1cc(OC)c(OC)c(OC)c1` (stereo not drawn), the z-score was -0.913.

Consider `C=CCN1C(=O)[C@]2(O[C@H](CCO)[C@@H]([Si](C)(C)c3ccc(OC)cc3)[C@@H]2C)c2cc(N3C(=O)COc4ccccc43)ccc21`, for which the z-score was -1.06.

As for `CCOC(=O)C1=CCC(c2ccccc2)N(S(=O)(=O)c2ccc([N+](=O)[O-])cc2)C1` (stereo not drawn), the z-score was found to be 0.602.

Consider `CCOC(=O)C1=C[C@@H](c2ccccc2)N(S(=O)(=O)c2ccc(C)cc2)[C@H]1c1ccccc1`, for which the z-score is -0.368.

For `C=CCNC(=O)[C@@H]1[C@H]2C(=O)O[C@H](c3ccccc3)[C@H](c3ccccc3)N2[C@H](c2ccc(O)cc2)[C@@]12C(=O)Nc1ccc(C#CCC(C(=O)OC)C(=O)OC)cc12`, the z-score is -1.25.

In turn, `C=C[C@@H](C)[C@@H](OC(=O)Nc1ccc(SC)cc1)c1ccc(OCCO)cc1` came in with a z-score of -0.15.

Turning to `COc1cc(NN2C(C(O)c3cc(OC)c(OC)c(OC)c3)C=CC3C(=O)N(c4ccccc4)C(=O)C32)cc(OC)c1OC` (stereo not drawn), the z-score is -0.286.

On to `COc1ccc([Si](C)(C)[C@@H]2[C@@H](CC(=O)N3Cc4ccccc4C[C@H]3CO)O[C@]3(C(=O)N(Cc4ccc(N5CCC5=O)cc4)c4ccccc43)[C@H]2C)cc1`, for which the z-score is -0.553.

`CN(C)C(=O)[C@@]1(CCC(=O)OC(C)(C)C)N=C(c2ccc(OCCCO)cc2)O[C@H]1c1ccccc1CN=[N+]=[N-]`: the z-score is -1.18.

Turning to `CCOC(=O)C[C@H]1[C@H](OC(=O)c2ccccc2-c2ccccc2)[C@@H](NC(=O)c2ccccc2)c2cc(OCCCO)ccc2N1C(=O)c1ccccc1`, the z-score is -0.485.

Regarding `CN(C)CCCC[C@@H]1NC(=O)[C@@H]2C[C@H](C(=O)O)[C@H](c3cccc(OCCO)c3)N2C1=O`, the z-score is -0.804.
